From PubChem BioAssay (Tox21)
Active and inactive are the calls of the source. Calls come from the whole dose curve; as a rule, active = well fitted curve in the direction sought with a large enough effect in the repeat runs; inconclusive = weak or mixed curves; inactive = flat fitted curve, though single readings scatter. Positions of bridges follow the written chain, without caps; N, C: chain ends. Non-standard residues stand in square brackets, D forms with d. Residues, ends and D or L forms follow the SMILES beside them. *: point of attachment. X2 = CC[C@H](C)CCCCC(=O)*; Dab = NCC[C@H](N)C(=O)O

Assay: qHTS assay to test for compound auto fluorescence at 460 nm (blue) in HepG2 cell free culture (AID 720685)
Settings: Cell-free culture medium, blue autofluorescence 405/460 nm; series mostly up to 46 µM
From the text: U.S. Tox21 Program National Center for Advancing Translational Sciences [NCATS] NIH Chemical Genomics Center [NCGC] U.S. Environmental Protection Agency [EPA] National Institutes of Environmental Health Sciences [NIEHS] National Toxicology Program [NTP] U.S. Food and Drug Administration [FDA] Tox21 Assay Overview: Compound auto fluorescence often interferes with screening of the compound library against various biological targets and signaling pathways. Some of these compounds may have fluorophoric properties. Such properties may interfere with the assay outputs resulting in false positives and/or negatives. To decrease such complications and ensure the compound activities are relevant in terms of biological response, the Tox21 10K compound library was screened for auto fluorescence. From the fluorophores used as reporter signals in our screening assays, the auto fluorescence equivalencies of compounds against three fluorophores have been evaluated: Triamterene, Fluorescein and Rose Bengal sodium for blue, green and red fluorescence, respectively. The fluorescence intensities were measured using Excitation/Emission wavelengths at 405/460nm, 485/535nm and 540/590nm for blue, green and red labels, respectively. This assay includes the blue fluorescence data.
Tox21 Assay Protocol Summary: 5 uL of culture medium (MEM containing 10% FBS) per well was dispensed into black wall/clear bottom 1536-well plates using a Multidrop Combi Dispenser (ThermoFisher Scientific, Waltham, MA). After 23 nL compound or DMSO vehicle was transferred into assay plate by a pintool work station (Kalypsys, San Diego, CA), fluorescence intensities in the assay plates were measured by an Envision (PerkinElmer, Shelton, CT) plate reader using three labels for measuring blue, green and red fluorescence at […] 460, 535 and 590nm respectively.
For `CO[C@H]1C[C@@H]2CC[C@@H](C)[C@@](O)(O2)C(=O)C(=O)N2CCCC[C@H]2C(=O)O[C@H]([C@H](C)C[C@@H]2CC[C@@H](OCCO)[C@H](OC)C2)CC(=O)[C@H](C)/C=C(\C)[C@@H](O)[C@@H](OC)C(=O)[C@H](C)C[C@H](C)/C=C/C=C/C=C/1C`, the outcome was “inactive”. For `N#Cc1ccc2c(c1)N(CCCN1CCC(O)CC1)c1ccccc1S2`, the outcome was “inactive”. For `CC(NNC(=O)c1ccccc1)c1ccccc1` (stereo not given), the outcome was “inactive”. For `Cc1c(N)nc(C(CC(N)=O)NCC(N)C(N)=O)nc1C(=O)NC(C(=O)NC(C)C(O)C(C)C(=O)NC(C(=O)NCCc1nc(-c2nc(C(=O)NCCCN[C@@H](C)c3ccccc3)cs2)cs1)C(C)O)C(O[C@@H]1O[C@@H](CO)[C@@H](O)[C@H](O)[C@@H]1O[C@H]1O[C@H](CO)[C@@H](O)[C@H](OC(N)=O)[C@@H]1O)c1cnc[nH]1` (stereo not given in full), the outcome was “inactive”. In the case of `CCN1C(=O)NC(c2ccccc2)C1=O` (stereo not given), the outcome is reported as “inactive”. In the case of `O=C1NCCN1c1ncc([N+](=O)[O-])s1`, the outcome is reported as “inactive”. With `CCCCC[C@H](O)/C=C/[C@@H]1[C@H]2C/C(=C/CCCC(=O)O)O[C@H]2C[C@H]1O` the outcome was “inactive”. With `COc1ccc(C2NC(=S)N3C(c4ccc(OC)c(OC)c4)NC(=S)N23)cc1OC` (stereo not given) the outcome was “inactive”. For `CC(C)N1CCN(c2ccc(OC[C@H]3CO[C@](Cn4cncn4)(c4ccc(Cl)cc4Cl)O3)cc2)CC1`, the outcome was “inactive”. With `C[C@@H]1CCC2[C@@H](C)[C@@H](O)O[C@@H]3O[C@@]4(C)CC[C@@H]1[C@@]23OO4` (stereo not given in full) the outcome was “inactive”. For `COc1ccc(C(=O)CCC(=O)O)c2ccccc12`, the outcome was “inactive”. For `CC(C)C(=O)OCC(=O)[C@@]12O[C@H](C3CCCCC3)O[C@@H]1C[C@H]1[C@@H]3CCC4=CC(=O)C=C[C@]4(C)[C@H]3[C@@H](O)C[C@@]12C`, the outcome was “inactive”. For `NC(Cc1ccccc1)C(=O)O` (stereo not given), the outcome was “inactive”. For `CCNC(=O)[C@@H]1CCCN1C(=O)[C@H](CCCN=C(N)N)NC(=O)[C@H](CC(C)C)NC(=O)[C@@H](Cc1c[nH]c2ccccc12)NC(=O)[C@H](Cc1ccc(O)cc1)NC(=O)[C@H](CO)NC(=O)[C@H](Cc1c[nH]c2ccccc12)NC(=O)[C@H](Cc1cnc[nH]1)NC(=O)[C@@H]1CCC(=O)N1`, the outcome was “inactive”. For `O=[N+]([O-])O[C@@H]1CO[C@H]2[C@@H]1OC[C@@H]2O`, the outcome was “inactive”. In the case of `CS(=O)(=O)OCCCNCCCOS(C)(=O)=O`, the outcome is reported as “inactive”. In the case of `CCC(C)(C)OC(=O)N[C@@H](Cc1c[nH]c2ccccc12)C(=O)N[C@@H](CCSC)C(=O)N[C@@H](CC(=O)O)C(=O)N[C@@H](Cc1ccccc1)C(N)=O`, the outcome is reported as “inactive”. For `NCCC[C@H](N)C(=O)O`, the outcome was “inactive”. For `OC[C@@H](O)C(O)[C@H](O)CO`, the outcome was “inactive”. In the case of `CC1(C)C(\C=C/C=C\C=C/C=C2/N(CCCCS(=O)(=O)O)c3ccc4ccccc4c3C2(C)C)=[N+](CCCCS(=O)(=O)[O-])c2ccc3ccccc3c21`, the outcome is reported as “inactive”. In the case of `CN1CCN(C(c2ccccc2)c2ccc(Cl)cc2)CC1` (stereo not given), the outcome is reported as “inactive”. In the case of `O=C1/C(=C\c2cccs2)CCC/C1=C\c1cccs1`, the outcome is reported as “inactive”. With `O=C(Nc1ccc(Br)cc1)c1cc(Br)c(Br)s1` the outcome was “inactive”. In the case of `C=C1CC[C@H](O)CC1=C/C=C1\CCC[C@]2(C)[C@@H]([C@H](C)CCCC(C)(C)O)CC[C@@H]12`, the outcome is reported as “inactive”. With `CC(C)c1nc(N(C)S(C)(=O)=O)nc(-c2ccc(F)cc2)c1/C=C/C(O)CC(O)CC(=O)O` (stereo not given) the outcome was “inactive”. In the case of `O=C(O)CO.[NH2-].[NH2-].[Pt+2]`, the outcome is reported as “inactive”. With `CCCC1([C@H](O)C/C=C/[C@H]2[C@H](O)CC(=O)[C@@H]2CCCCCCC(=O)OC)CCC1` the outcome was “inactive”. In the case of `CCOC(=O)Cc1cccc(-c2cc(CCCCCCc3ccc(O[C@H]4O[C@H](COC(C)=O)[C@@H](OC(C)=O)[C@H](OC(C)=O)[C@@H]4OC(C)=O)c(-c4cccc(CC(=O)OCC)c4)c3)ccc2O[C@H]2O[C@H](COC(C)=O)[C@@H](OC(C)=O)[C@H](OC(C)=O)[C@@H]2OC(C)=O)c1`, the outcome is reported as “inactive”. For `CC1C(=O)CC2C3(C)CCC2(C(C)C(=O)O)C(=O)C13` (stereo not given), the outcome was “inactive”. For `C=Cc1c(C)c2cc3nc(cc4[nH]c(cc5nc(cc1[nH]2)C(C)=C5CCC(=O)OC)c(CCC(=O)O)c4C)[C@@]1(C)C3=CC=C(C(=O)OC)[C@H]1C(=O)OC`, the outcome was “inactive”. In the case of `CNCC(O)c1ccc(OC(=O)C(C)(C)C)c(OC(=O)C(C)(C)C)c1` (stereo not given), the outcome is reported as “inactive”. In the case of `C[C@H](CSC(=O)c1ccccc1)C(=O)N1C[C@@H](Sc2ccccc2)C[C@H]1C(=O)O`, the outcome is reported as “inactive”. With `O=C(O)c1c(Cl)c(Cl)c(Cl)c(Cl)c1-c1c2cc(I)c(=O)c(I)c-2oc2c(I)c(O)c(I)cc12` the outcome was “inactive”. For `CCC(Cc1c(I)cc(I)c(O)c1I)C(=O)O` (stereo not given), the outcome was “inactive”. In the case of `CCC(=O)Oc1ccc2c(c1)CC[C@@H]1[C@@H]2CC[C@]2(C)[C@@H](OC(=O)CC)CC[C@@H]12`, the outcome is reported as “inactive”. In the case of `Cc1c(Cl)cccc1Nc1ncccc1C(=O)O`, the outcome is reported as “inactive”. In the case of `CCCCCCCCCCCCCCCCCC(=O)OC[C@@H](O)[C@H]1OC[C@H](O)[C@H]1O`, the outcome is reported as “inactive”. With `Clc1cc(Cl)c(OCC#CI)cc1Cl` the outcome was “inactive”. With `CC[C@H](C)CCCCC(=O)N[C@@H](CCN)C(=O)N[C@H](C(=O)N[C@@H](CCN)C(=O)N[C@H]1CCNC(=O)[C@@H]([C@H](C)O)NC(=O)[C@H](CCN)NC(=O)[C@H](CCN)NC(=O)[C@H](CC(C)C)NC(=O)[C@@H](CC(C)C)NC(=O)[C@H](CCN)NC1=O)[C@@H](C)O` (X2-[Dab]T[Dab][Dab][Dab][dL]L[Dab][Dab][dT]; lactam 4-C) the outcome was “inactive”. In the case of `CNC[C@@H]1CC[C@@H](N)[C@@H](O[C@H]2[C@H](O)[C@@H](O[C@H]3OC[C@](C)(O)[C@H](NC)[C@H]3O)[C@H](N)C[C@@H]2N)O1`, the outcome is reported as “inactive”.
